Molecules are shown by their SMILES. The campaign covered roughly 420,000 compounds. About 64,000 (15%) were called active. Inconclusive results (about 27%) are left out. The call rests on the fitted dose curve; in most records, active means well fitted inhibition curve with a large enough effect; inconclusive means small, poorly fitted or top-dose-only effect; inactive means flat fitted curve, though single readings scatter. Not all results are given here. A call without a number means that no potency is given here.
Potency means the concentration at half of the fitted maximal effect.

This assay can be described thus: qHTS for Inhibitors of human tyrosyl-DNA phosphodiesterase 1 (TDP1): qHTS in cells in absence of CPT. Further: nearly all actives have a fitted effect of over 55% in size. As to conditions: DT40 Tdp1-/- hTDP1 cells, no CPT, ATP luminescence, 48 h; activity change, negative = growth inhibition: at 46.2 µM (top of the series). Summed up: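 Growth kinetics read by CellTiter-Glo luminescence after ≥48 hr at 37 °C. Cells: DT40 Tdp1-/- stably carrying human TDP1, 400 per well, compound exposure in the absence of CPT (DMSO vehicle).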
With `C#CCCOC(=O)N1C2=NC(C(=O)OC)=C(C(=O)OC)[C@@H]3N(C)c4ccc(OC)cc4[C@]23C[C@H]1C(=O)OC`, the Potency result was “inactive”. Take `CCCc1c(-c2ccccc2F)ncn1Cc1ccccc1OC`: the Potency is 1.16 µM (active). Turning to `CCCCNCc1ccc(SC)cc1`, the Potency entry was “inactive”. Take `O=C(NCc1cccnc1)Nc1ccccc1F`: the Potency result was “inactive”.

Regarding `CCC1(c2ccccc2)NC(=O)N(CC(=O)c2ccc3c(c2)OCO3)C1=O` (stereo not given), the Potency result is “inactive”. With `COC(=O)c1c(NC(=O)C2CC(C)=C(C)CC2C(=O)O)sc2c1CCCCC2` (stereo not given), the Potency entry is “inactive”.

As for `CSC(=S)N/N=C/c1c[nH]c2ccccc12`, the Potency was 0.92 µM (active). As for `CCOC(=O)c1ccccc1NS(=O)(=O)c1ccc(OC)cc1`, the Potency is 14.6 µM (active).

Consider `O=C1CN(C(=O)Nc2ccccc2C(F)(F)F)C(c2ccccc2)c2c(sc3c2CCCC3)N1` (stereo not given), for which the Potency is 18.4 µM (active). As to `CCOC(=O)c1c(-c2ccc(-c3ccccc3)cc2)csc1NC(=O)CCC(=O)O`, the Potency entry was “inactive”. `Cc1ccc(CNC(=O)c2ccc3c(c2)S(=O)(=O)c2ccccc2C3=O)cc1`: the Potency entry is “inactive”. `O=C(NCC1Cc2cc(F)cc(-c3cnccn3)c2O1)C1COc2ccccc2O1` (stereo not given): the Potency result was “inactive”. Take `Cc1cc(C)cc(NC(=O)CCS(=O)(=O)c2cc3c4c(c2)CCN4C(=O)CC3)c1`: the Potency result was “inactive”.

For `Cc1nn(-c2ccccc2)c(NC(=O)c2cccs2)c(-c2ccc(Cl)cc2)c1=O`, the Potency result was “inactive”. `NNc1nnc(NN)c2ccccc12`: the Potency entry is “inactive”. Consider `O=C(Nc1cccc(F)c1)[C@@H]1CCCN1`, for which the Potency entry is “inactive”. For `Cc1ccc(NC(=O)c2nc[nH]c2C(=O)N2CCCCC2)c(C(=O)c2ccccc2)c1` the value was “inactive”; for `COC(=O)c1sc(NC(=S)NC(=O)c2ccc(C)cc2)nc1C`, “inactive”. As to `CCc1nc2ccc(C(=O)Nc3ccc(OC)c(OC)c3)cn2c1N(C)C(=O)c1cccc(OC)c1`, the Potency result was “inactive”. Consider `CCOC(=O)C1(Cc2cccc(OC)c2)CCN(Cc2csc(C(C)=O)c2)CC1`, for which the Potency was 13 µM (active). For the compound `O=C(Cn1c(=O)sc2ccccc21)Nc1nc2c(s1)CCCC2`, the Potency entry is “inactive”. Take `CC(=O)/C(C)=N\O`: the Potency result was “inactive”. Regarding `CCC1([N+](=O)[O-])COC(c2ccc(C)cc2)OC1` (stereo not given), the Potency result is “inactive”. For `CC(NC(=O)COC(=O)c1cc(=O)[nH]c2ccccc12)c1ccccc1` (stereo not given) the value was “inactive”; for `Cc1nc2ccc(C(=O)O)cc2[nH]1`, “inactive”. On to `CCc1cc(Br)ccc1NC(=O)C1CCCO1` (stereo not given), for which the Potency entry was “inactive”.

As for `Cc1cc([N+](=O)[O-])c(=O)[nH]c1C`, the Potency entry was “inactive”. Turning to `COc1ccc(NC(=O)Cn2nnc(C(=O)NCCc3ccc(OC)c(OC)c3)c2N)cc1`, the Potency entry was “inactive”. On to `CC(=O)NC(c1cccc(F)c1)c1nc(-c2cccc(F)c2)cs1` (stereo not given), for which the Potency entry is “inactive”. As for `O=C(CN1C(=O)NC2(CCOc3ccccc32)C1=O)NCc1ccc(F)cc1` (stereo not given), the Potency entry is “inactive”. For `COc1ccc(CCNC(=S)N2CCN(S(=O)(=O)c3ccc(Cl)cc3)CC2)cc1` the value was “inactive”; for `CC1=Nc2cc(C(=O)NCc3ccc(C)cc3)ccc2Sc2ccc(Cl)cc21`, 20.6 µM (active); for `O=C1C2(c3ccccc3)CN(CCCO)CC1(c1ccccc1)CN(CCCO)C2`, “inactive”. For `Cc1ccc(C)c(S(=O)(=O)N2CC(=O)Nc3ccccc32)c1` the value was “inactive”. For `COc1ccccc1C(=O)N[C@@H]1c2ccccc2C2(CCN(C(=O)c3csnn3)CC2)[C@H]1OC` the value was “inactive”. For the compound `Cc1c(NC(=O)CN2C(=O)C(=O)N(Cc3ccccc3)C2=O)c(=O)n(-c2ccccc2)n1C`, the Potency result was “inactive”. For `O=C(Nc1ccncc1)c1ccc([N+](=O)[O-])cc1Cl` the value was “inactive”; for `COc1ccccc1-c1nn(Cc2ccccc2)cc1C(=O)N1CCN(c2ncccn2)CC1`, 16.4 µM (active). Take `Cc1ccc(NC(=O)N2CCSc3ccccc32)cc1`: the Potency result was “inactive”. Regarding `COc1ccc(NC(=S)N2CCC(NC(=O)c3cccc(F)c3)CC2)cc1`, the Potency entry is “inactive”. As for `Cc1cc(C)c2nc(N3CCCC3)c(C#N)cc2c1`, the Potency result is “inactive”. For `COC(=O)CCSc1nccn1Cc1ccccc1` the value was “inactive”; for `O=C(NNc1c2ccccc2nc2ccccc12)c1cc2ccccc2cc1O`, 18.4 µM (active). With `Cn1c(-c2ccc(C(F)(F)F)cc2)cc2onc(-c3ccccc3)c2c1=O`, the Potency entry was “inactive”. Take `CC(C)CN(C(=O)CN1CCN(S(=O)(=O)c2ccccc2)CC1)c1c(N)n(CC(C)C)c(=O)[nH]c1=O`: the Potency entry is “inactive”. For `CCn1c(C(C)C)n[nH]c1=S`, the Potency entry is “inactive”. On to `COc1cc2c(C(=O)O)c(C)n(C)c2c2ccccc12`, for which the Potency result was “inactive”. `O=C1NCC(c2ccccc2)(c2ccccc2)C(=O)N1`: the Potency result is “inactive”. Take `O=C1CCCc2c1[nH]c1ccc(Br)cc21`: the Potency result was “inactive”. Regarding `CCOc1ccc(-n2c(SCC(=O)NCc3ccccc3)nc3n[nH]c(C)c3c2=N)cc1`, the Potency was 7.31 µM (active). `CC(C)COC(=O)c1ccc(NC(=O)C2C3C=CC(C3)C2C(=O)O)cc1` (stereo not given): the Potency result is “inactive”. In the case of `COc1ncnc2c1ncn2CCCNCCN1CCOCC1`, the Potency entry is “inactive”. `COc1ccc(N(C(=O)c2snc(C(N)=O)c2N)C(C(=O)NC2CCCC2)c2ccco2)cc1OC` (stereo not given): the Potency entry was “inactive”.

In the case of `COc1ccc(N(C)C(=O)CCS(=O)(=O)c2cccc3nsnc23)cc1`, the Potency entry was “inactive”. As for `CC(C)(O)CCC(O)[C@@](C)(O)C1CC[C@]2(O)C3=CC(=O)C4CC(O)C(O)C[C@]4(C)C3CC[C@]12C` (stereo not given in full), the Potency entry is “inactive”. For `NS(=O)(=O)c1ccc(NC(=O)COC(=O)c2cc3ccccc3oc2=O)cc1` the value was “inactive”. Turning to `Cc1ccc(NC(=O)CSc2nn3c(=O)c(C)nnc3s2)cc1Cl`, the Potency result was “inactive”. As to `CC(C)n1c(NCc2c[nH]c3ccccc23)nc2ccccc21`, the Potency was 13 µM (active).

In the case of `CS(=O)(=O)c1ccc(C(=O)OCC(=O)NNC(=O)COc2ccc(Cl)cc2)cc1`, the Potency entry is “inactive”. For the compound `COc1ccc(S(=O)(=O)N2CCOCC2)cc1NC(=O)CSc1ncnc2ccccc12`, the Potency entry is “inactive”. For the compound `O=C(NCCc1c[nH]c2ccccc12)C(=O)NCC1CCCO1` (stereo not given), the Potency result is “inactive”. With `CC(=O)OCc1cc2cc(C)ccc2[nH]c1=O`, the Potency result is “inactive”. Take `NC(=O)CC(NC(=O)Cc1cccc2ccccc12)c1ccc(NCc2cc(F)ccc2F)c([N+](=O)[O-])c1` (stereo not given): the Potency is 29.1 µM (active). On to `Cc1nnc(C(=O)NC(C)(C)c2nc(C(=O)NCc3ccc(F)cc3)c(O)c(=O)n2C)o1`, for which the Potency entry was “inactive”. As to `COc1ccc(N)c(C)c1`, the Potency entry is “inactive”.

Source of the values: PubChem BioAssay AID686978 (National Center for Advancing Translational Sciences (NCATS), 2013).
